In PubChem BioAssay AID1619 (SRMLSC, 2009):
The whole screen tested about 220,000 compounds, of which about 830 (0.38%) were called active.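 How the source made its calls: active means compound inhibiting the enzyme by more than half at any dose during confirmatory dose-response retesting; inconclusive means strong single-dose inhibitors picked by rank but not retested; inactive means the rest.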 These entries were drawn from the full list. Results with a measured potency or affinity are listed apart.

Target: Leucine aminopeptidase (Plasmodium falciparum (isolate 3D7)) (UniProt Q8IL11)
Experiment: P. falciparum M17LAP inhibitors, primary screen, biochemical, fluorogenic H-Leu-NHMec substrate, 1536-well (AID 1619);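 further: plate controls were full reaction with DMSO carrier for no effect and no enzyme background for full effect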
Details: recombinant M17LAP, H-Leu-NHMec fluorogenic kinetic assay; at 30 µM; active compounds read high

Sequence of Leucine aminopeptidase (Plasmodium falciparum (isolate 3D7)) (Q8IL11 whole entry, looked up): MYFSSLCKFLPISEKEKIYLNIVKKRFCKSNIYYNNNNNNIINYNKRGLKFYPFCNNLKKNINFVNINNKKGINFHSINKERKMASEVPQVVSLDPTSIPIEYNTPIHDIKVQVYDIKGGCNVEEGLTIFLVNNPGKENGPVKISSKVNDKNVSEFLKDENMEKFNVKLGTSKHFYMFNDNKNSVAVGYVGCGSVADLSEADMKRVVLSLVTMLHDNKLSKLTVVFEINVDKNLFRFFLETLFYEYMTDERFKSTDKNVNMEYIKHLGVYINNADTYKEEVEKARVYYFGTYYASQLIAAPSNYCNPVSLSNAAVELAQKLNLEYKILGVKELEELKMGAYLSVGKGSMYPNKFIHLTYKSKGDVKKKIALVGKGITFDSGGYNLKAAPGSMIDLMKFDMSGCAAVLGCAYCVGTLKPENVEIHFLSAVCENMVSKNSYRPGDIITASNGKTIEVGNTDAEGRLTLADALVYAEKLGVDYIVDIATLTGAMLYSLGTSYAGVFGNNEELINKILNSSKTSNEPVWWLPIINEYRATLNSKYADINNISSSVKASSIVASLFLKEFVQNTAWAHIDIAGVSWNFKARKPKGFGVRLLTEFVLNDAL

inhibition, inactive:
C/C(=C\C(=O)c1ccccc1)Nc1ccc2c(c1)OCO2 -1.02%
CCOC(=O)c1cnc(SC)nc1Oc1cccc(NS(=O)(=O)c2ccccc2)c1 12.5%
COc1ccc(-c2nc(C)c(C(C)=O)n2O)cc1[N+](=O)[O-] 39.5%
O=C(COn1nnc2ccc(C(F)(F)F)cc21)Nc1c(Cl)cccc1Cl -14.4%
FC(F)(F)c1ccnc(NCc2ccco2)n1 5.81%
O=C(CN1C(=O)S/C(=C\C=C\c2ccccc2)C1=O)Nc1ccc(O)cc1 9.74%
O=C(CN1C(=O)S/C(=C\C=C\c2ccccc2)C1=O)Nc1ccc(C(=O)O)cc1 15.3%
Cc1ccc(C)c2nc(SCC(=O)N3CCCc4ccccc43)c(C#N)cc12 -4.2%
CC(=O)NCC(=O)N1CCCC(C(=O)c2ccc(-c3ccccc3)c(F)c2)C1 (configuration not stated) -3.83%
Cc1cc(Nc2ccc([N+](=O)[O-])cc2)nc2ccccc12 13.7%
CC1=C(C)CC(C(=O)Nc2ccc(C(N)=O)cc2)C(C(=O)O)C1 (configuration not stated) 20.2%
CCOc1ccc(NS(=O)(=O)c2ccc(NC(=O)[C@@H]3CCCC[C@@H]3C(=O)O)cc2)cc1 42.4%
CC(C)OC(=O)C1CC=CCC1C(=O)Nc1ccc(Cl)cc1 (configuration not stated) 2.15%
CCOc1ccc(NC(=O)C2C3CC/C=C\CCC32)cc1 (configuration not stated) 4.68%
CCOc1ccc(NC(=O)C2CC(=O)OC2c2ccccc2)cc1 (configuration not stated) -1.92%
CC(C)(C)c1ccc(Oc2ccc(NC(=O)C3CC=CCC3C(=O)O)cc2)cc1 (configuration not stated) 3.52%
CC(=O)c1ccn(S(=O)(=O)c2ccc(Cl)cc2)c1 9.38%
CC(=O)Nc1ccc(NC(=O)C2CCCN(c3nnc(-n4cccc4)s3)C2)cc1 (configuration not stated) 4.4%
CCNC(=O)NCc1c(C)c(C)n(Cc2ccccc2)c1-n1cccc1 4.1%
CCOc1ccc2[nH]cc(C(=O)NCCCN3CCOCC3)c(=O)c2c1 4.64%
CCCCN1CNC(=S)N(CCc2ccc(OCC)c(OCC)c2)C1 4.53%
Cc1nnc(SCC(=O)NCc2ccc3c(c2)OCO3)n1C -1.94%
Cn1c(SCC(=O)c2ccc3c(c2)OCO3)nnc1C1COc2ccccc2O1 (configuration not stated) 10.4%
C=CCn1c(SCC(=O)Nc2cc(C)on2)nnc1C1COc2ccccc2O1 (configuration not stated) 9.81%
C=CCn1c(SCC(=O)NCc2ccc3c(c2)OCO3)nnc1C1CCCCC1 20.8%
O=c1[nH][nH]cc1C=Nc1ccccc1Cl 2.22%
Clc1ccc(OCc2nc(-c3ccncc3)no2)cc1 0.59%
COc1ccc(-c2[nH]n(-c3ccc([N+](=O)[O-])cc3)c(=O)c2C=NCc2ccncc2)cc1 -8.57%
CC(C)COC(=O)Nc1ccc(C(=O)O)cc1 13.3%
Cc1cc(C(F)F)n2nc(C(=O)Nc3ccccc3F)nc2n1 1.81%
O=C(O)CCCCCN1C(=O)/C(=C\c2cn(-c3ccccc3)nc2-c2cccs2)SC1=S -1.95%
O=C(O)CCCN1C(=O)/C(=C/c2cn(-c3ccccc3)nc2-c2cccs2)SC1=S 7.34%
Cn1c(=O)c(-c2cc(Br)ccc2N)nc2ccccc21 9.54%
COC(=O)c1c(NC(=O)c2ccoc2C)sc2c1CCC2 -15.6%
NC(=O)c1c(NC(=O)C2CCCO2)sc2c1CCCC2 (configuration not stated) 25.2%
CCOC(=O)c1c(NC(=O)c2ccoc2C)sc2c1CCC2 16.6%
NC(=O)c1c(NC(=O)C2CCCO2)sc2c1CCC2 (configuration not stated) 40%
O=c1cc(-c2ccc([N+](=O)[O-])cc2)c2cc3c(cc2[nH]1)OCCO3 0.51%
CCc1cccc(C)c1NC(=S)N(CCN(C)C)C(C)c1cccnc1 (configuration not stated) 3.46%
CSc1nnc(-c2sc3cc(C(F)(F)F)cnc3c2-c2cccnc2)n1C 2.54%
COc1cc(OC)c2ccc(=O)oc2c1C(CC(=O)N1CCOCC1)c1ccc2c(c1)OCO2 (configuration not stated) 11.3%
CCCc1cc(=O)[nH]c(SCCOc2ccc(Cl)cc2)n1 3.09%
CCN=C(NCC)SC1CC(=O)N(c2ccccc2)C1=O (configuration not stated) 0.73%
Cn1cnc(S(=O)(=O)Nc2ccc(C(F)(F)F)cc2)c1 8.69%
COc1ccc(S(=O)(=O)Nc2ccc(C(F)(F)F)cc2)cc1OC 8.66%
Cc1cc(NC(=O)CN2CCCCC2C)no1 (configuration not stated) 15.1%
CC(/C=N/NC(=O)CSc1nc(C)cc(C)n1)=C\c1ccccc1 11.7%
COc1ccccc1/C=C/C=N/NC(=O)CC1C(=O)NN=C1C (configuration not stated) 13.6%
CC1=NNC(=O)C1CC(=O)N/N=C/C(Br)=C/c1ccccc1 (configuration not stated) 15.5%
COc1ccccc1/C=C\C=N\NC(=O)CCn1nnc2ccccc21 4.22%
CC1C(=O)NN=C1C(=O)N/N=C\C(Br)=C\c1ccccc1 (configuration not stated) 45.9%
CC1=NNC(=O)C1CC(=O)N/N=C/C=C/c1ccccc1 (configuration not stated) 19.3%
CC(=C/c1ccccc1)/C=N/NC(=O)CSc1nc(C)cc(C)n1 22.8%
Cc1ccc(NC(=O)CCC(=O)N/N=C/C=C/c2ccccc2)cc1 16.5%
Cc1ccc(C(=O)Nc2cc(=O)n(C)c(=O)n2C)cc1C 1.37%
CCNC(=O)C/C(C)=N/NC(=O)C1CCCCC1 12.5%
CCn1ccnc1CN(C)Cc1nc(-c2ccc(C(=O)OC)cc2)no1 2.83%
O=C(CNS(=O)(=O)c1ccc(C(=O)N2CCOCC2)cc1)N1CCOCC1 -0.01%
COc1ccccc1NC(=S)N1CCC(c2nc3ccccc3o2)CC1 2.4%
CCOC(=O)CCn1c(=S)n(CCC(=O)OCC)c2ccccc21 9.93%
COc1ccc(N2CCN(CC(O)COc3ccc([N+](=O)[O-])cc3)CC2)cc1 (configuration not stated) 4.37%
NC(=O)c1cccc(CC(=O)c2ccccc2)c1 -5.22%
O=C(Cc1ccccc1)c1c[nH]c(C(=O)O)c1 -7.97%
O=c1[nH]nc(N/N=C/c2ccccc2OC(F)F)c(=O)[nH]1 3.73%
Cc1cccc(C)c1NC(=O)CCCSc1nc2ccccc2s1 2.06%
Cc1csc(NC(=O)CSCC(=O)O)c1-c1nc2ccccc2s1 1.7%
CC(=O)Nc1scc(C)c1-c1nc2ccccc2s1 -9.4%
O=C(O)CCC(=O)Nc1nc2ccccc2s1 16.1%
O=C(NNC(=S)Nc1ccc(Br)cc1Cl)c1ccncc1 21.5%
CCOC(=O)c1ccc(NC(=O)C2CCCN(S(=O)(=O)c3cnc[nH]3)C2)cc1 (configuration not stated) -0.78%
COc1ccc(CN2CCN(C(C)C)C(CCO)C2)cc1Cn1cncn1 (configuration not stated) 1.4%
COc1ccc(N2CCN(CCCNC(=O)C3CCC(CNc4nc(=S)[nH]c5ccccc45)CC3)CC2)cc1 (configuration not stated) 10.8%
COc1ccccc1N(CC(=O)NCCC1=CCCCC1)S(=O)(=O)c1ccccc1 -1.31%
CC1CN(C2CCN(C(=O)c3ccccc3)CC2)CC(C)O1 (configuration not stated) 6.07%
O=C(c1ccccc1F)N(Cc1ccc2c(c1)OCO2)Cc1cc2cc3c(cc2n2nnnc12)OCO3 3.97%
CCN(CC)C(=O)CSc1nc2c(sc(=S)n2-c2ccccc2)c(=O)[nH]1 12%
CCOc1ccc(-n2c(=S)sc3c(=O)[nH]c(SCC(=O)C(C)(C)C)nc32)cc1 37%
CCOC(=O)CSc1nc2c(sc(=S)n2-c2ccc(OCC)cc2)c(=O)[nH]1 14.5%
CCOC(=O)CSc1nc2c(sc(=S)n2Cc2ccco2)c(=O)n1-c1ccccc1 6.2%
CCOC(=O)c1sc(=S)n(-c2ccccc2)c1N 6.93%
CCCN(CCC)C(=O)CSc1nc2c(sc(=S)n2-c2ccc(OCC)cc2)c(=O)[nH]1 30.1%
CCN(CC)C(=O)CSc1nc2c(sc(=S)n2Cc2ccco2)c(=O)n1-c1ccccc1 8.29%
O=S(=O)(c1cc(Cl)cc(Cl)c1)N1CCCC1c1nc2ccccc2s1 (configuration not stated) -5.02%
O=C(COc1ncnc2sccc12)Nc1ccc2c(c1)OCCO2 34.8%
COc1ccccc1CNC(=O)COc1ccccc1OC 3.35%
Cc1cccc(NC(=O)Nc2ccc3c(c2)N(C)C(=O)CS3)n1 3.25%
O=c1c2c(-c3ccc(Cl)cc3)csc2ncn1/N=C/c1cccc([N+](=O)[O-])c1O -4.46%
Cc1ccc(N2NC(C)(c3cccs3)NC2=S)cc1 (configuration not stated) -1.38%
COc1cc(NC(=O)c2nccnc2N)cc(C(=O)Nc2cccc(C(F)(F)F)c2)c1 -5.13%
O=C(O)c1ccc(Cn2cc(C(F)(F)F)ccc2=O)cc1 -4.03%
O=C(CC1Sc2ccccc2NC1=O)Nc1cccc(-c2nnc3n2CCCCC3)c1 (configuration not stated) 3%
O=C(CC1Sc2ccccc2NC1=O)Nc1cccnc1 (configuration not stated) 5.83%
O=C(O)c1ccc(NC(=O)C2(c3ccccc3)CCCC2)cc1 3.99%
COC(=O)Nc1sc2c(c1C(N)=O)CCC(C)C2 (configuration not stated) 26.4%
COc1ccc2nc(Nc3sc4c(c3C(N)=O)CCCC4)sc2c1 8.22%
CC1CCc2c(sc(NC(=O)C3c4ccccc4Oc4ccccc43)c2C(N)=O)C1 (configuration not stated) 8.46%
Fc1cccc2sc(Nc3nc4c(F)cccc4s3)nc12 16.7%
